Where “and” joins values, the source holds several entries; their conditions need not be identical. Identical values can stand only once. Results filed as inconclusive are left out. A structure can be active in one record and inactive in another. Calls of active or inactive are those of the source. The call rests on the fitted dose curve; in most records, active means well fitted inhibition curve with a large enough effect; inconclusive means small, poorly fitted or top-dose-only effect; inactive means flat fitted curve, though single readings scatter.
On the % scale 0 is the no-effect control and ±100 the full control effect; potency means the concentration at half of the fitted maximal effect.

This assay can be described thus: Primary qHTS for inhibitors of nuclear receptor binding SET domain protein 2 (NSD2) in an isogenic RCH-ACV NSD2 p.E1099K mutant (9B) (AID 1645876). Further: nearly all actives have a fitted effect of over 70% in size. As to conditions: RCH-ACV (leukaemia line) NSD2 E1099K (9B) viability, CellTiter-Glo, 72 h; series mostly up to 44.9 µM; activity change, negative = viability loss: at the top concentration. (qHTS replaces the single test concentration by a dilution series.)
Turning to `COC(=O)c1ccc(=O)c2nc3/c(=C/O)c(O)cc(=O)c3[nH]c12`, the Potency was 5.17 µM (active).
With `N#Cc1c2nc3ccccc3nc2n2ccc(NC(=O)c3cccs3)cc12`, the Potency was 1.16 µM (active).
Take `COc1cc2ncnc(Sc3nnc(C)s3)c2cc1OC`: the Potency is 2.91 µM (active).
On to `Oc1cccc(Nc2ccnc3cc(-c4cccc(CN5CCOCC5)c4)sc23)c1`, for which the Potency was 1.64 µM (active).
Take `CCOc1cccc2c1OC(c1ccc(F)cc1)C([N+](=O)[O-])=C2` (centres undefined): the Potency was 5.8 µM (active).
As for `CCCCCC1CC1CC1CC1CCCCCCCC(=O)O` (centres undefined), the “activity change, negative = viability loss” value was 2.34% [at 17.3 µM] (inactive).
For `Oc1cccc(-c2nc(N3CCOCC3)c3sccc3n2)c1`, the Potency was 1.3 µM (active).
Still for that read-out and setting: under `O=C1NCCSc2c1sc1ccc(O)cc21` stands 5.8 µM (active); under `COC(=O)C#Cc1ccc([N+](=O)[O-])cc1`, 4.61 µM (active).
`Nc1nc(N)c2nc(-c3cccc(O)c3)cnc2n1`: the Potency was 1.64 µM (active).
With `O=C1O[C@H](C(O)CO)C(=O)C1=O` (some centres undefined), the outcome was inactive.
On to `Cc1cc(Nc2cc(C)c(C#N)c(NC(C)CCCC(C)(C)O)n2)n[nH]1` (centres undefined), for which the Potency is 1.03 µM (active).
Same read-out and setting: under `CSc1nc(N)cc(Oc2ccc(-c3nc(Nc4cccc(C(F)(F)F)c4)n[nH]3)cc2)n1` stands 1.64 µM (active).
As to `CN[C@H]1CCN(C(=O)c2ccc(Nc3ncc(F)c(-c4cnc(C)n4C(C)C)n3)cc2)C1`, the Potency was 0.092 µM (active).
`CCN(CC)CCNc1ccc2ncn3c4ccc(O)cc4c(=O)c1c23`: the Potency was 0.0651 µM (active).
Still for that read-out and setting: under `CN(C)CCCNc1c2ccccc2nc2c1[nH]c1ccccc12` stands 1.84 µM (active).
`C=C(C)[C@@H]1CCC2=CC(=O)C[C@@H](C)[C@]2(C)C1`: the “outcome” value is “inactive [at 91.9 µM]”.
Take `C/C(=C1/C(=O)Nc2ccc(NC(N)=O)cc21)c1ccc[nH]1`: the Potency was 1.64 µM (active).
As for `CC(Sc1nc2c(cnn2-c2cccc(Cl)c2)c(=O)[nH]1)C(N)=O` (centres undefined), the outcome was inactive.
For the molecule `CC1=CC(=O)C(C(C)C)=C/C1=N/OC(=O)c1ccccc1C`, the Potency is 8.2 µM (active).
As for `COc1ccc(-c2oc3ncnc(N)c3c2-c2ccc(NC(=O)Nc3cc(C(F)(F)F)ccc3F)cc2)cc1`, the Potency was 6.51 µM (active) and inactive.
As to `CN1CCN(c2nc(C3=C(c4c[nH]c5ccccc45)C(=O)NC3=O)c3ccccc3n2)CC1`, the Potency was 16.4 µM (active) and 16.6 µM (active).
Regarding `O=S(=O)(/N=C/c1c(O)ccc2ccccc12)c1cccs1`, the “activity change, negative = viability loss” value is -4.72% (inactive).
For `Cc1cc(C)c(/C=C2\C(=O)Nc3ccc(Cl)cc32)[nH]1`, the “activity change, negative = viability loss” value is -2.84% (inactive).
Same read-out and setting: as for `CCOC(=O)c1c2c3c(cccc3[nH]c1=O)C(=O)c1ccccc1-2`, the figure is 7.82% (inactive).
Take `O=C1Cc2c([nH]c3ccc([N+](=O)[O-])cc23)-c2ccccc2N1`: the Potency was 0.796 µM (active).
For `O=C(NCCO)c1cc(C(=O)NCCO)cc(C(=O)NCCO)c1`, the result was inactive.
Take `CCCCCCCCCCCCCC#CC(=O)[C@@H]1COC(C)(C)N1C(=O)OC(C)(C)C`: the Potency is 13 µM (active).
With `BrC1C(Br)C(Br)C(Br)C(Br)C1Br` (centres undefined), the “activity change, negative = viability loss” value is 7.1% (inactive).
As to `Cc1cc(Nc2nn(-c3ccccc3)c(=O)c3ccccc23)n[nH]1`, the Potency is 1.16 µM (active).
The same measure, in the same setting: as for `Cc1c(-c2ccnc(Nc3cc(Br)cc(C(F)(F)F)c3)n2)sc(=O)n1C`, the figure is 5.8 µM (active); as for `CCN(CC)CCNC(=O)c1c(C)[nH]c(/C=C2\C(=O)Nc3ccc(Cl)cc32)c1C`, 2.59 µM (active).
Consider `CC(CCc1ccccn1)(CCc1ccccn1)C(=O)c1ccccc1`, for which the result was inactive.
For the molecule `c1nc(NCC2CCOC2)c2cc(-c3ccc4c(c3)OCO4)ccc2n1` (centres undefined), the Potency is 16.4 µM (active).
Still for that read-out and setting: under `O=C(Nc1cccc(Nc2nccc(Nc3cccc(C(F)(F)F)c3)n2)c1)C1CC1` stands 3.66 µM (active); under `Cc1c[nH]c(/C=C2\C(=O)Nc3ccccc32)c1CCC(=O)O`, 14.8 µM (active).
With `CSC(Cc1ccc(Cl)cc1)C(=O)Nc1ccc(Cl)cc1C(=O)O` (centres undefined), the “activity change, negative = viability loss” value was -14.8% (inactive).
Take `COC1(c2sc3c(N4CCOCC4)nc(-c4cnc(N)nc4)nc3c2C)COC1`: the Potency was 0.209 µM (active).
For the molecule `Cc1cc(-c2ccc(/C=C3\SC(=Nc4ccc(Cl)c(C(=O)O)c4)NC3=O)o2)c([N+](=O)[O-])cc1C`, the molecule was called inactive.

Source of the values: PubChem BioAssay (NCATS).
